Potency data for 99 compounds are collected here from PubChem BioAssay AID588855 (National Center for Advancing Translational Sciences (NCATS), 2011).

In all, about 410,000 compounds went through this assay and about 5,000 (1.2%) were called active. Entries that show only a call come without a potency. About 13% were inconclusive and are not listed. Calls follow the shape of the dose curve; as a rule, active = well fitted inhibition curve with a large enough effect; inconclusive = small, poorly fitted or top-dose-only effect; inactive = no such curve, though single readings can be large or run the other way. The sample as a whole holds a higher share of actives than the screen did.
Potency is read from the fitted curve at half-maximal effect.

The test can be described thus: qHTS for Inhibitors of TGF-b. Also: nearly all actives have a fitted effect of over 65% in size. The note with it: HepG2 CAGA-GFP TGF-b/SMAD3 reporter, GFP fluorescence, 18 h, TGF-beta stimulated, 500 pg/mL final; series mostly up to 46.1 µM. The essentials: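 Read-out: total well GFP (ex488/em500-530) summed from mean per-cell fluorescence. Cells: HEPG2 CAGA-GFP, 1% FBS DMEM, 18 h at 37 degrees C with 500 pg/mL final TGF-beta. Unstimulated wells served as the full-inhibition control; stimulated DMSO wells = 0%.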
Background: qHTS replaces the single test concentration by a dilution series.
As to `Cc1nc2ccn(Cc3cccnc3)c(=O)c2cc1C(=O)N1CCN(c2ccccc2F)CC1`, the Potency result was “inactive”.
Consider `Cc1oc(-c2ccccc2)nc1Cn1c(SCc2cccc(C(F)(F)F)c2)nc2cccnc21`, for which the Potency was 15.8 µM (active).
As for `Cc1onc(C(=O)Nc2ccc3c(c2)OCO3)c1[N+](=O)[O-]`, the Potency entry was “inactive”.
To `COc1ccc(C2(O)C(=O)Nc3ccccc32)cc1` (centres undefined) belongs “inactive”; to `Cc1ccc(-c2cccc([C@H]3[C@@H]4C=CC[C@@H](C)[C@@H]4C(=O)N3Cc3ccccc3)c2)cc1`, 20 µM (active); to `COc1cc(NC(=O)c2cc(C3CC3)nc3c2c(C)nn3-c2ccccc2)cc(OC)c1`, “inactive”.
To `COc1ccc(NS(=O)(=O)c2ccc(N3CCOCC3)c(NC(=O)c3ccccc3Br)c2)cc1` belongs “inactive”; to `CN(C)c1ccc(/C=C/c2c3ccccc3nc3ccccc23)cc1`, “inactive”.
To `CCOc1ccc(-c2nonc2NC(=O)c2oc3ccc(C)cc3c2C)cc1OCC` belongs “inactive”; to `CNCCCOc1cc2nc(N3CCCN(C)CC3)nc(NC3CCN(C)CC3)c2cc1OC`, “inactive”; to `CCOc1ccc(N(CC)C(=O)C2CCN(S(=O)(=O)c3cccc4nonc34)CC2)cc1`, “inactive”.
`COC(=O)c1cc(C(=O)N(Cc2ccccc2)c2ccccn2)cc([N+](=O)[O-])c1`: the Potency entry was “inactive”.
To `Cc1cccc(C)c1-n1ncc(C(=O)NCCCN2CCCCC2)c1C1CCN(C(=O)OC(C)(C)C)CC1` belongs “inactive”; to `CCOC(=O)N1CCc2c(sc3c2C(=O)NC(c2ccccc2F)N3)C1` (centres undefined), “inactive”.
As for `CCN1CCN(c2ccc(/C=C/c3ccnc4ccccc34)cc2)CC1`, the Potency result was “inactive”.
Consider `COc1cccc(N=C2SC(C(=O)Nc3cccc(Cl)c3)CC(=O)N2C)c1` (centres undefined), for which the Potency was 10 µM (active).
On to `COc1ccc(-c2c(-c3ccc(OC)cc3O)nc(C)nc2C(F)(F)F)cc1`, for which the Potency result is “inactive”.
Turning to `Cc1cc(OCC(=O)Nc2ncn[nH]2)c(C)c(C)c1Br`, the Potency entry is “inactive”.
Take `CC1=C(C(=O)N(C(C)C)C(C)C)CC(CC(=O)NCCCCc2ccccc2)C(=O)N1CCC1=CCCCC1` (centres undefined): the Potency was 12.6 µM (active).
Consider `O=C1NC[C@H](Cc2ccc(O)cc2)N(C[C@H]2CCCN2C[C@H](Cc2ccccc2)N2C[C@H](Cc3ccccc3)N(CCc3ccccc3)C(=O)C2=O)C1=O`, for which the Potency entry is “inactive”.
To `O=C(Cc1cccs1)NCc1cccc(C(F)(F)F)c1` belongs “inactive”.
Consider `CC1(C)CC(N2CCN(C(c3ccccc3)c3ccccc3)CC2)=CC(=[N+]2CCCCC2)C1`, for which the Potency was 6.31 µM (active).
For `Cc1ccc(-c2nc3cccc(C)n3c2Nc2ccc3c(c2)OCCO3)cc1`, the Potency entry is “inactive”.
To `CCOC(=O)C1CCCN(CC(=O)Nc2cc(C)c3c(=O)oc4ccccc4c3n2)C1` (centres undefined) belongs “inactive”; to `O=C(NNC(=O)C(O)c1ccccc1)NC1CCCCC1` (centres undefined), “inactive”; to `CN(C)CCNC(=O)c1ccc(Cl)c2cc3ccccc3nc12`, 3.55 µM (active).
To `Oc1c(C(c2ccccc2Cl)N2CCOCC2)sc2nc(-c3ccco3)nn12` (centres undefined) belongs “inactive”; to `COc1cc(OC)c(NC(=O)c2cnc(N3CCCC3)nc2C)cc1Cl`, “inactive”.
With `CCN(C(=O)CN1C(=O)/C(=C/c2ccc(F)cc2)SC1=S)C1CCS(=O)(=O)C1` (centres undefined), the Potency entry is “inactive”.
With `Cc1c(C)n(Cc2ccc(Cl)cc2)c2ccc(C(=O)N3CCN(c4ccccc4F)CC3)cc12`, the Potency result is “inactive”.
As for `COc1cccc(CN2CCc3nc(SCC(=O)Nc4ccccc4)[nH]c(=O)c3C2)c1`, the Potency entry was “inactive”.
Turning to `O=C(COC(=O)c1ccccc1OCCOc1ccccc1)Nc1cccc(Br)c1`, the Potency result was “inactive”.
Consider `Cc1cc(C)cc(NC(=S)NCCc2c[nH]c3ccccc23)c1`, for which the Potency result is “inactive”.
To `Nc1ncnc2nnsc12` belongs “inactive”; to `CCOC(=O)CNC(=O)/C(=C\c1ccc(F)cc1)NC(=O)c1ccccc1`, “inactive”.
Consider `Cc1ccc(Cl)cc1N(C)C(=O)Cn1nc(Cc2cccnc2)c2ccccc2c1=O`, for which the Potency was 12.6 µM (active).
`COCCNC(=O)c1ccc2c(c1)N=C(C)c1cc(C)ccc1S2`: the Potency is 2 µM (active).
As for `Cc1cc(C)nc(S/C=C/C(=O)c2ccccc2)n1`, the Potency was 3.16 µM (active).
As to `O=C(Nc1nnc(S(=O)(=O)N2CCCCCC2)s1)c1cccc(Br)c1`, the Potency is 10 µM (active).
In the case of `CN(Cc1ccccc1)C(=O)CSc1nc2ccccc2[nH]1`, the Potency result was “inactive”.
To `Cc1ccc(NC(=O)Nc2nnc(-c3ccncc3)s2)cc1` belongs 11.2 µM (active); to `CC1(C)Cc2ccccc2-c2c[nH]c(=O)n21`, “inactive”; to `CCN(CC)C(=O)C1=C(C)N(Cc2ccc(C(C)(C)C)cc2)C(=O)C(CC(=O)NCc2cccc3ccccc23)C1` (centres undefined), 17.8 µM (active).
For the compound `Cc1cc(-c2n[nH]c(=S)n2/N=C/C(Br)=C/c2ccccc2)n[nH]1`, the Potency is 7.08 µM (active).
With `CSc1ccc(CCNC(=O)c2cc(C)nc3c2c(C)nn3-c2cccc(F)c2)cc1`, the Potency result is “inactive”.
Consider `Cc1ccc(N2CC(C(=O)Nc3ccc(N(C)C)cc3)CC2=O)cc1Cl` (centres undefined), for which the Potency entry was “inactive”.
Regarding `O=C(Nc1cc(C(F)(F)F)ccc1Cl)c1cc2nc(-c3ccc4c(c3)OCO4)cc(C(F)(F)F)n2n1`, the Potency entry was “inactive”.
For the compound `Cc1ccc2cccc([N+](=O)[O-])c2n1`, the Potency entry was “inactive”.
To `COc1ccc(N/C=C(\C2OC(=O)c3ccccc32)[N+](=O)[O-])cc1` (centres undefined) belongs “inactive”; to `CCN(CC)S(=O)(=O)c1ccc(N2CCCC2)c(NC(=O)c2ccc([N+](=O)[O-])o2)c1`, 11.2 µM (active).
Consider `Cc1ccc(Nc2nc(CSc3nnc(-c4ccncc4)n3-c3ccccc3C)cs2)cc1`, for which the Potency is 11.2 µM (active).
Take `COc1ccc(N=C2SC(C(=O)Nc3ccc(F)cc3)CC(=O)N2C)cc1` (centres undefined): the Potency entry is “inactive”.
Take `O=C(Nc1cccc(NC(=O)c2ccccc2[N+](=O)[O-])c1)c1ccccc1Cl`: the Potency result is “inactive”.
As to `COc1ccccc1CNc1nc(Nc2ccccc2Cl)c2sccc2n1`, the Potency entry is “inactive”.
Consider `COC(=O)COc1cccc2c(=O)n(CC(=O)NCc3ccccc3)ccc12`, for which the Potency is 8.91 µM (active).
To `COc1ccccc1NC(=O)c1cc(S(=O)(=O)NCCc2ccccc2)ccc1F` belongs “inactive”; to `O=C(NCCCN1CCN(c2cccc(Cl)c2)CC1)c1nnc(Cc2ccc(F)cc2Cl)o1`, 10 µM (active); to `Cc1ccc(Nc2ccccc2N)cc1`, “inactive”.
On to `O=C(c1ccco1)N(Cc1cccs1)c1ccc(O)cc1`, for which the Potency result was “inactive”.
Consider `Cc1ccc(C(=O)Nc2c(C(=O)NC(C)(C)C)oc3ccccc23)cc1`, for which the Potency result is “inactive”.
To `COc1ccc(C(CCN(Cc2ccc(OC)c(OC)c2)C(=O)CCl)c2ccccc2)cc1` (centres undefined) belongs 14.1 µM (active).
Take `CSc1n[nH]c(-c2ccco2)n1`: the Potency result was “inactive”.
To `Cc1ccc2sc(N(Cc3cccnc3)C(=O)C3COc4ccccc4O3)nc2c1C` (centres undefined) belongs “inactive”; to `CC(=O)c1ccc(NS(=O)(=O)c2ccc(-c3cc(C)no3)s2)cc1`, “inactive”; to `COc1ccc(NC(=O)N(C)C[C@H]2Oc3ccc(NC(=O)C4CC4)cc3C(=O)N([C@H](C)CO)C[C@@H]2C)cc1`, “inactive”.
Turning to `O=C(OCC(=O)N1CCN(C(=O)c2ccco2)CC1)c1cccc(O)c1`, the Potency entry was “inactive”.
To `COc1ccccc1Cc1c(-c2ccc(Cl)cc2)nc2ccc(Cl)cn12` belongs “inactive”.
Take `COc1ccc(Cl)cc1NC(=O)c1sc2nc3c(cc2c1N)CN(C)CC3`: the Potency entry is “inactive”.
With `CCOc1cc(C2C(C(=O)Nc3ccc(OC)cc3)=C(C)Nc3nc(SC)nn32)ccc1O` (centres undefined), the Potency entry is “inactive”.
As for `CCCCN1C(=O)C(C)=C(C)C1OCCc1ccc(OC)c(OC)c1` (centres undefined), the Potency entry was “inactive”.
In the case of `CCC(=O)N1c2ccccc2CC1C(=O)N1CCN(c2ccccc2F)CC1` (centres undefined), the Potency result is “inactive”.
Take `COc1ccc(NC(=O)c2sc3nc(-c4cc5cccc(OC)c5oc4=O)[nH]c(=O)c3c2C)cc1`: the Potency entry was “inactive”.
To `COc1cc(/C=C2\Oc3ccc(C#Cc4ccc(O)cc4)cc3C2=O)cc(OC)c1` belongs 7.08 µM (active); to `Cc1ccc(-n2ncc(C(=O)NC3CC3)c2C2CCN(C(=O)OC(C)(C)C)CC2)c(C)c1`, “inactive”; to `Cc1ccc(C(=O)NC23CC4CC(CC(C4)C2)C3)c(Cl)c1`, “inactive”.
To `COC(=O)c1ccc(NC(=O)CSc2n[nH]c(-c3ccccc3)n2)cc1` belongs “inactive”; to `CCN1CCN(c2nc(Nc3cccc(F)c3)nc(N)c2[N+](=O)[O-])CC1`, “inactive”; to `CCNC(=S)N1CCN(c2ncccn2)CC1`, “inactive”.
To `COc1ccccc1N1CCN(c2ncnc3onc(-c4ccc(F)cc4)c23)CC1` belongs “inactive”; to `Cc1ccc(S(=O)(=O)Nc2ccc3c(c2)C(=O)N([C@H](C)CO)C[C@@H](C)[C@@H](CN(C)C(=O)Nc2cccc4ccccc24)O3)cc1`, 11.2 µM (active); to `Cc1ccc(NC(=O)C2CCCN2S(=O)(=O)c2cccc3cccnc23)c(C)c1` (centres undefined), “inactive”.
With `COc1ccc(CCNC(=O)Cn2c(=O)n(-c3ccccc3)c(=O)c3c(C)c(C)sc32)cc1OC`, the Potency entry is “inactive”.
`COC(=O)c1ccc2nc(-c3ccc(Cl)cc3)c(Cc3cccc(F)c3)n2c1`: the Potency entry is “inactive”.
Regarding `Cc1ccc(-n2c(SCC(=O)N/N=C/C=C/c3ccccc3[N+](=O)[O-])nc3ccccc3c2=O)cc1`, the Potency result was “inactive”.
In the case of `NC1=NC[C@@H](Cc2ccc(O)cc2)N1CC1CCCCC1`, the Potency entry was “inactive”.
Take `CC(=O)c1ccc(NC(=O)CSc2nnc(NC(=O)Nc3ccccc3)s2)cc1`: the Potency entry was “inactive”.
`COc1ccc(Cl)cc1S(=O)(=O)N1CCC(c2ccncc2)CC1`: the Potency result is “inactive”.
As for `COCCNc1nc(NCc2ccc(NC(C)=O)cc2)c2sccc2n1`, the Potency entry was “inactive”.
For the compound `Cc1ccc(-n2ncc3c(NCCCn4ccnc4)ncnc32)cc1Cl`, the Potency entry was “inactive”.
To `Cc1cc(C(=O)Nc2cccc(C(F)(F)F)c2)c2c(C)nn(-c3cccc(F)c3)c2n1` belongs 7.08 µM (active).
As to `COc1cccc(-c2cccc(NC(=O)C3CCN(C4CCC4)CC3)c2)c1`, the Potency result is “inactive”.
Regarding `CNC(=O)c1csc(-c2ccccc2)n1`, the Potency entry is “inactive”.
Turning to `COC(=O)c1nc(NC(=O)c2ccc(C(C)(C)C)cc2)n[nH]1`, the Potency entry was “inactive”.
As to `COc1ccc2nc(N3CCN(C(=O)c4ccc([N+](=O)[O-])o4)CC3)sc2c1`, the Potency was 10 µM (active).
As for `CC(=O)Nc1ccc(C=CC(=O)c2ccc([N+](=O)[O-])cc2)cc1`, the Potency entry was “inactive”.
In the case of `O=C(CNS(=O)(=O)c1cccc(C(F)(F)F)c1)Nc1ccccc1F`, the Potency entry is “inactive”.
In the case of `S=c1[nH]c(=S)c2n[nH]nc2[nH]1`, the Potency result is “inactive”.
For `c1ccc2cc3c(NCCN4CCOCC4)ccnc3cc2c1`, the Potency was 3.98 µM (active).
`CO[C@H]1O[C@@H]2O[C@@]3(C)CC[C@@H]4[C@@H](C)CC[C@@H]([C@H]1C)[C@@]24OO3`: the Potency entry is “inactive”.
